For assay [1] the following is noted: Ebola virus entry assay, blue channel fluorescence.
Assay [2] is described as follows: qHTS profiling of the MIPE4 collection as inhibitors of Plasmodium falciparum (3D7) proliferation (AID 743344).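 Note: scaled between DMSO vehicle wells and 0.29 µM artemisinin as full inhibition.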 The note with it: P. falciparum 3D7 in erythrocytes, SYBR Green DNA fluorescence, 72 h; at 28.5 µM (top of the series) unless noted. An outline of the steps: (§1)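 Parasite DNA was quantified by SYBR Green I fluorescence (ex 485, em 535 nm) after overnight lysis in saponin/Triton buffer at room temperature. Cultures at 0.3% parasitemia and 2.5% hematocrit were first exposed to compound for 72 h at 37 C; signals were normalised to artemisinin (0.29 uM) and vehicle wells.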
In general terms: qHTS replaces the single test concentration by a dilution series.

Assay [3] can be described thus: qHTS profiling of the MIPE4 collection as inhibitors of Plasmodium falciparum (DD2) proliferation (AID 743345). The note with it: P. falciparum Dd2 in erythrocytes, SYBR Green DNA, 72 h; at 28.5 µM (top of the series) unless noted. A digest of the protocol:
as §1

Assay [4] is described as follows: qHTS profiling of the MIPE4 collection as inhibitors of Plasmodium falciparum (DD2) proliferation (Rep 2) (AID 743346). The note with it: P. falciparum Dd2 in erythrocytes, SYBR Green DNA, 72 h; at 28.5 µM (top of the series) unless noted. A digest of the protocol:
as §1

Calls of active or inactive are those of the source. The rule behind the calls is not given here. Residues, ends and D or L forms follow the SMILES beside them.

With `NC/C=C/C(=O)O`, in assay [1], the compound was called inactive.
For `CCO[C@H](Cc1ccc(OCCc2ccc(OS(C)(=O)=O)cc2)cc1)C(=O)O`, the result in assay [1] was inactive.
For the compound `O=C(O)[C@H](O)c1ccccc1`, the result in assay [1] was inactive.
In the case of `NS(=O)(=O)c1ccc(Cl)c(S(N)(=O)=O)c1`, in assay [1], the compound was classed as inactive.
As for `CCC(C(=O)OCCN(CC)CC)c1ccccc1` (stereo not drawn), the compound was called inactive in assay [1].
For the compound `CC(=O)OCC(=O)[C@@]1(O)[C@H](OC(C)=O)C[C@H]2[C@@H]3CCC4=CC(=O)C=C[C@]4(C)[C@@]3(F)[C@@H](O)C[C@@]21C`, the compound was called inactive in assay [1].
Take `O=C1CCCc2c(O)cccc21`: the compound was classed as inactive in assay [1].
The same measure, in the same setting: the same measure for `CN[C@@H]1[C@H](O)[C@H](NC)[C@H]2O[C@@]3(O)C(=O)C[C@@H](C)O[C@H]3O[C@@H]2[C@H]1O`: “inactive”; for `Cc1cc(-n2nc3ccc(Cl)cc3n2)c(O)c(C(C)(C)C)c1`: “inactive”.
The same measure, in the same setting: the same measure for `Nc1ncnc2c1ncn2[C@@H]1O[C@H](CO)[C@@H](O)[C@H]1O`: “inactive”; for `CC(=O)Nc1ccc(C(=O)O)cc1`: “inactive”; for `Cc1c(NC(=O)c2cccnc2)c(=O)n(-c2ccccc2)n1C`: “inactive”.
On the same count and under the same terms, next, `CC(=O)NCc1c(I)c(NC(C)=O)c(I)c(C(=O)O)c1I`: “inactive”; `CCOc1ncc(F)c(=O)[nH]1`: “inactive”.
On to `CCN[C@@H](C)Cc1ccccc1`, for which the compound was classed as inactive in assay [1].
Same read-out and setting: next, `CCOC(=O)O[C@]1(C(=O)OCCl)CC[C@H]2[C@@H]3CCC4=CC(=O)C=C[C@]4(C)[C@H]3[C@@H](O)C[C@@]21C`: “inactive”.
In the case of `CC(=O)Nc1ccc(CC(=O)O)cc1`, in assay [1], the compound was classed as inactive.
On the same count and under the same terms, the same measure for `CCCCN(CCCC)CCCOC(=O)c1ccc(N)cc1`: “inactive”; for `CCCC(=O)Nc1ccc(O)c(C(C)=O)c1`: “inactive”; for `CC(C)(C)NCC(O)c1cc(O)cc(O)c1` (stereo not drawn): “inactive”.
Still for that read-out and setting: the same measure for `CC(CSC(=O)c1ccccc1)C(=O)N1C[C@@H](Sc2ccccc2)C[C@H]1C(=O)O` (stereo partly drawn): “inactive”; for `CC(C(=O)c1ccccc1)N(C)C` (stereo not drawn): “inactive”.
Turning to `Cc1ccc(Cl)c(Nc2ccccc2C(=O)O)c1Cl`, the compound was called inactive in assay [1].
Regarding `CCN[C@@H](C)Cc1cccc(C(F)(F)F)c1`, the result in assay [1] was inactive.
On the same count and under the same terms, next, `CO[C@@]1(NC(=O)C(C(=O)O)c2ccc(O)cc2)C(=O)N2C(C(=O)O)=C(CSc3nnnn3C)CO[C@@H]21` (stereo partly drawn): “inactive”.
In the case of `Nc1ccc(O)cc1`, in assay [1], the compound was called inactive.
Same read-out and setting: next, `C[C@H]1C[C@@H]2[C@H]([C@@H](O)C[C@@]3(C)[C@H]2CC[C@]3(O)C(=O)CO)[C@@]2(C)C=CC(=O)C=C12`: “inactive”.
On the same count and under the same terms, the same measure for `O=C(CCN1CCC(c2ccccc2)C1)c1ccc2c(c1)OCCO2` (stereo not drawn): “inactive”; for `CC[C@@]1(O)C(=O)OCc2c1cc1n(c2=O)Cc2c-1nc1ccccc1c2/C=N/OC(C)(C)C`: “inactive”.
In the case of `COC(=O)[C@H](Cc1ccccc1)NC(=O)[C@@H](N)CC(=O)O` (H-Asp-Phe-OMe), the compound was called inactive in assay [1].
As to `Cc1ccc(-c2ccccc2C#N)cc1`, in assay [1], the result was inactive.
The same measure, in the same setting: the same measure for `CCCCCCCCCCCCCCCCCC(=O)O`: “inactive”.
The same measure, in the same setting: the same measure for `O=C(O)c1cccnc1`: “inactive”; for `CC(C)C[C@H](NC(=O)CNC(=O)[C@H](Cc1ccc(O)cc1)NC(=O)[C@H](CO)NC(=O)[C@H](Cc1c[nH]c2ccccc12)NC(=O)[C@H](Cc1cnc[nH]1)NC(=O)[C@@H]1CCC(=O)N1)C(=O)N[C@@H](CCCN=C(N)N)C(=O)N1CCC[C@H]1C(=O)NCC(N)=O` (stereo in doubt): “inactive”.
Still for that read-out and setting: the same measure for `NC(=O)NC(=O)Cc1ccccc1`: “inactive”; for `CCCCCCn1c(=O)c2c(ncn2C)n(C)c1=O`: “inactive”.
Regarding `CCN(CC)C(C)CN1c2ccccc2Sc2ccccc21` (stereo not drawn), the outcome in assay [1] was inactive.
For the compound `C[C@]12CCC(=O)C=C1CC[C@@H]1[C@H]3CC[C@](C)(O)[C@@]3(C)CC[C@@H]12`, the parasite growth, % of DMSO control in assay [2] turned out to be 70.7% [at 57.5 µM]. Moreover, in assay [3], the parasite growth remaining, % of DMSO control (lower = more inhibition) is 94.5% [at 57.5 µM]. The parasite growth, % of control (lower = inhibition) in assay [4] came to 65.8% [at 57.5 µM].
In assay [2], `COc1cc(OC)c(OC)cc1C=O` registered a parasite growth, % of DMSO control of 98%. In assay [3], the parasite growth remaining, % of DMSO control (lower = more inhibition) came out at 89%. In addition, the parasite growth, % of control (lower = inhibition) in assay [4] came to 110%.

(Values after PubChem BioAssay (NCATS).)
